From PubChem BioAssay AID1159580 (chemical genetic matrix, 2015)
Among all 5,500 compounds or so, about 2,000 (36%) were called active. Another 18% or so got no clear call; they are omitted. No stated cut-off is given here; in the data, active means normalized growth mostly below about 0.91 (no sharp cut-off); inconclusive means no clear call, values can overlap the other calls; inactive means mostly above about 0.92. Some of the results follow.

Experiment: chemical genetic growth profiling, strain panel (AID 1159580);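 further: tested at 20 µM; growth read once vehicle control cultures reached saturation at 30 °C; 1 = growth at the plate median or of vehicle wells; lower values mean less growth of the strain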
Details: growth OD
[1] = S. cerevisiae deletion strains, locus YAL013W, strain DEP1, hits give low values
[2] = S. cerevisiae deletion strains, locus YBR229C, strain ROT2, hits give low values
[3] = S. cerevisiae deletion strains, locus YDL101C, strain DUN1, hits give low values
[4] = S. cerevisiae deletion strains, locus YDR150W, strain NUM1, hits give low values
[5] = S. cerevisiae deletion strains, locus YEL061C, strain CIN8, hits give low values
[6] = S. cerevisiae deletion strains, locus YGR078C, strain PAC10, hits give low values
[7] = S. cerevisiae deletion strains, locus YHR030C, strain SLT2, hits give low values
[8] = S. cerevisiae deletion strains, locus YHR087W, strain rtc3, hits give low values
[9] = S. cerevisiae deletion strains, locus YJR043C, strain POL32, hits give low values
[10] = S. cerevisiae deletion strains, locus YJR075W, strain HOC1, hits give low values
[11] = S. cerevisiae deletion strains, locus YLR039C, strain RIC1, hits give low values
[12] = S. cerevisiae deletion strains, locus YLR058C, strain SHM2 (second series), hits give low values
[13] = S. cerevisiae deletion strains, locus YLR085C, strain ARP6, hits give low values
[14] = S. cerevisiae deletion strains, locus YLR262C, strain YPT6, hits give low values
[15] = S. cerevisiae deletion strains, locus YML094W, strain GIM5, hits give low values
[16] = S. cerevisiae deletion strains, locus YMR219W, strain ESC1, hits give low values
[17] = S. cerevisiae deletion strains, locus YMR263W, strain SAP30, hits give low values
[18] = S. cerevisiae deletion strains, locus YNL153C, strain GIM3, hits give low values
[19] = S. cerevisiae deletion strains, locus YNL298W, strain CLA4 (second series), hits give low values
[20] = S. cerevisiae deletion strains, locus YNL322C, strain KRE1, hits give low values
[21] = S. cerevisiae deletion strains, locus YNR030W, strain Alg12, hits give low values
[22] = S. cerevisiae deletion strains, locus YOL006C, strain TOP1, hits give low values
[23] = S. cerevisiae deletion strains, locus YPL055C, strain LGE1, hits give low values
[24] = S. cerevisiae deletion strains, locus YPL241C, strain CIN2, hits give low values
[25] = S. cerevisiae deletion strains, locus YPR135W, strain CTF4, hits give low values
[26] = S. cerevisiae deletion strains, locus YAR019C, strain CDC15, hits give low values
[27] = S. cerevisiae deletion strains, locus YBL105C, strain PKC1, hits give low values
[28] = S. cerevisiae deletion strains, locus YBR135W, strain CKS1, hits give low values
[29] = S. cerevisiae deletion strains, locus YBR136W, strain MEC1, hits give low values
[30] = S. cerevisiae deletion strains, locus YBR160W, strain CDC28, hits give low values
[31] = S. cerevisiae deletion strains, locus YDL017W, strain CDC7, hits give low values
[32] = S. cerevisiae deletion strains, locus YDL028C, strain MPS1, hits give low values
[33] = S. cerevisiae deletion strains, locus YDL108W, strain KIN28, hits give low values
[34] = S. cerevisiae deletion strains, locus YDL132W, strain cdc53, hits give low values
[35] = S. cerevisiae deletion strains, locus YDL214C, strain PRR2, hits give low values
[36] = S. cerevisiae deletion strains, locus YDR052C, strain DBF4, hits give low values
[37] = S. cerevisiae deletion strains, locus YDR054C, strain cdc34, hits give low values
[38] = S. cerevisiae deletion strains, locus YDR226W, strain ADK1, hits give low values
[39] = S. cerevisiae deletion strains, locus YDR477W, strain SNF1, hits give low values
[40] = S. cerevisiae deletion strains, locus YER123W, strain YCK3, hits give low values
[41] = S. cerevisiae deletion strains, locus YER133W, strain GLC7, hits give low values
[42] = S. cerevisiae deletion strains, locus YFL009W, strain cdc4, hits give low values
[43] = S. cerevisiae deletion strains, locus YFL029C, strain CAK1, hits give low values
[44] = S. cerevisiae deletion strains, locus YFR003C, strain YPI1, hits give low values
[45] = S. cerevisiae deletion strains, locus YFR019W, strain FAB1, hits give low values
[46] = S. cerevisiae deletion strains, locus YFR028C, strain CDC14, hits give low values
[47] = S. cerevisiae deletion strains, locus YGR040W, strain KSS1, hits give low values
[48] = S. cerevisiae deletion strains, locus YGR052W, strain FMP48, hits give low values
[49] = S. cerevisiae deletion strains, locus YGR092W, strain DBF2, hits give low values
[50] = S. cerevisiae deletion strains, locus YHR079C, strain IRE1, hits give low values
[51] = S. cerevisiae deletion strains, locus YHR082C, strain KSP1, hits give low values
[52] = S. cerevisiae deletion strains, locus YHR205W, strain SCH9, hits give low values
[53] = S. cerevisiae deletion strains, locus YIL147C, strain SLN1, hits give low values
[54] = S. cerevisiae deletion strains, locus YJL095W, strain BCK1, hits give low values
[55] = S. cerevisiae deletion strains, locus YJL128C, strain PBS2, hits give low values
[56] = S. cerevisiae deletion strains, locus YJL157C, strain FAR1, hits give low values
[57] = S. cerevisiae deletion strains, locus YJR016C, strain ILV3, hits give low values
[58] = S. cerevisiae deletion strains, locus YJR066W, strain TOR1 (second series), hits give low values
[59] = S. cerevisiae deletion strains, locus YJR066W, strain TOR1, hits give low values
[60] = S. cerevisiae deletion strains, locus YKL048C, strain ELM1, hits give low values
[61] = S. cerevisiae deletion strains, locus YKL067W, strain YNK1, hits give low values
[62] = S. cerevisiae deletion strains, locus YKL101W, strain HSL1, hits give low values
[63] = S. cerevisiae deletion strains, locus YKL193C, strain SDS22, hits give low values
[64] = S. cerevisiae deletion strains, locus YKL203C, strain TOR2, hits give low values
[65] = S. cerevisiae deletion strains, locus YLR113W, strain HOG1, hits give low values
[66] = S. cerevisiae deletion strains, locus YLR133W, strain CKI1, hits give low values
[67] = S. cerevisiae deletion strains, locus YLR403W, strain SFP1, hits give low values
[68] = S. cerevisiae deletion strains, locus YML070W, strain DAK1, hits give low values
[69] = S. cerevisiae deletion strains, locus YMR001C, strain CDC5, hits give low values
[70] = S. cerevisiae deletion strains, locus YMR205C, strain PFK2 (second series), hits give low values
[71] = S. cerevisiae deletion strains, locus YMR277W, strain FCP1, hits give low values
[72] = S. cerevisiae deletion strains, locus YNL006W, strain LST8, hits give low values
[73] = S. cerevisiae deletion strains, locus YNL020C, strain ARK1, hits give low values
[74] = S. cerevisiae deletion strains, locus YNL161W, strain CBK1, hits give low values
[75] = S. cerevisiae deletion strains, locus YNL183C, strain NPR1, hits give low values
[76] = S. cerevisiae deletion strains, locus YNL207W, strain RIO2, hits give low values
[77] = S. cerevisiae deletion strains, locus YNL222W, strain SSU72, hits give low values
[78] = S. cerevisiae deletion strains, locus YNL307C, strain MCK1 (second series), hits give low values
[79] = S. cerevisiae deletion strains, locus YOL078W, strain AVO1, hits give low values
[80] = S. cerevisiae deletion strains, locus YOL136C, strain PFK27, hits give low values
[81] = S. cerevisiae deletion strains, locus YOR061W, strain CKA2, hits give low values
[82] = S. cerevisiae deletion strains, locus YOR119C, strain RIO1, hits give low values
[83] = S. cerevisiae deletion strains, locus YOR231W, strain MKK1, hits give low values
[84] = S. cerevisiae deletion strains, locus YOR329C, strain SCD5, hits give low values
[85] = S. cerevisiae deletion strains, locus YPL031C, strain PHO85, hits give low values
[86] = S. cerevisiae deletion strains, locus YPL153C, strain RAD53, hits give low values
[87] = S. cerevisiae deletion strains, locus YPL204W, strain HRR25, hits give low values
[88] = S. cerevisiae deletion strains, locus YPL209C, strain IPL1, hits give low values
[89] = S. cerevisiae deletion strains, locus YPL256C, strain CLN2, hits give low values
[90] = S. cerevisiae deletion strains, locus YPR025C, strain CCL1, hits give low values
[91] = S. cerevisiae deletion strains, locus YPR106W, strain ISR1, hits give low values
[92] = S. cerevisiae deletion strains, locus YPR111W, strain DBF20, hits give low values
[93] = S. cerevisiae deletion strains, strain NNK1, hits give low values
[94] = S. cerevisiae deletion strains, strain TSCII, hits give low values

Measured: normalized growth

Cc1ccc(NC(=S)C(C#N)C(=O)N2CCCC2)c(C)c1 (configuration not stated)
inactive: [1] 1.01 | [2] 0.998 | [3] 1.01 | [4] 0.928 | [5] 1.02 | [6] 0.988 | S. cerevisiae deletion strains, locus YGR229C, strain SMI1, hits give low values 1 | [7] 1.06 | [8] 1.01 | [9] 1.01 | [10] 1.02 | S. cerevisiae deletion strains, locus YKL190W, strain CNB1, hits give low values 1.01 | [11] 1.02 | [12] 0.995 | [13] 1.06 | [14] 1 | [15] 1.03 | [16] 1 | [17] 0.922 | S. cerevisiae deletion strains, locus YMR307W, strain GAS1, hits give low values 1.03 | [18] 0.98 | [19] 1.03 | [20] 0.988 | [21] 1.02 | [22] 1.04 | [23] 0.948 | [24] 1.02 | [25] 1.04

CC(C)Sc1c(Cl)cccc1NC(=O)Nc1cccc(C(F)(F)F)c1
active: [7] 0.773
inactive: [26] 0.981 | [27] 0.977 | [28] 0.972 | [29] 0.978 | [30] 0.981 | [31] 0.984 | [32] 0.979 | [3] 0.98 | [33] 0.972 | [34] 0.975 | [35] 0.927 | [36] 0.979 | [37] 0.97 | [38] 0.965 | [39] 0.916 | [40] 0.888 | [41] 0.945 | [42] 0.99 | [43] 0.976 | [44] 0.974 | [45] 0.918 | [46] 0.974 | [47] 0.908 | [48] 1.04 | [49] 0.94 | [50] 0.953 | [51] 0.96 | [52] 0.891 | [53] 0.979 | [54] 0.887 | [55] 0.956 | [56] 0.946 | [57] 0.984 | [58] 0.943 | [59] 0.912 | [60] 0.946 | [61] 0.914 | [62] 0.937 | [63] 0.975 | [64] 0.947 | [65] 0.908 | [66] 0.922 | [67] 0.953 | [68] 0.929 | [69] 0.977 | [70] 0.936 | [71] 0.973 | [72] 0.98 | [73] 0.926 | [74] 0.983 | [75] 0.918 | [76] 0.982 | [77] 0.97 | [78] 0.876 | [79] 0.966 | [80] 0.93 | [81] 0.957 | [82] 0.995 | [83] 0.946 | [84] 0.98 | [85] 0.905 | [86] 0.911 | [87] 0.896 | [88] 0.976 | [89] 0.861 | [90] 0.979 | [91] 0.976 | [92] 0.974 | [93] 0.97 | [94] 0.992

Cc1cc(NC(=O)Nc2cccc(C(F)(F)F)c2)n(C)n1
inactive: [1] 1 | [2] 0.997 | S. cerevisiae deletion strains, locus YCL061C, strain MRC1, hits give low values 1.01 | [3] 0.983 | [4] 0.998 | [5] 1.01 | [6] 1.01 | [7] 1.08 | [8] 0.989 | [9] 0.998 | [10] 0.992 | [11] 1.02 | [12] 1.01 | [13] 0.986 | [14] 1.09 | [15] 0.987 | [16] 1 | [17] 1.01 | [18] 0.998 | [19] 0.991 | [20] 1.01 | [21] 1 | [22] 1 | [23] 0.989 | [24] 0.981 | [25] 1.08 | S. cerevisiae strains, strain wild type, hits give low values 0.986

CC(C)Sc1c(Cl)cccc1NC(=O)Nc1ccccc1
active: [7] 0.666 | [65] 0.765 | [89] 0.803
inactive: [26] 0.971 | [27] 0.97 | [28] 0.96 | [29] 0.959 | [30] 0.962 | [31] 0.968 | [32] 0.962 | [3] 0.976 | [33] 0.966 | [34] 0.974 | [35] 0.871 | [36] 0.973 | [37] 0.959 | [38] 0.976 | [39] 0.867 | [40] 0.813 | [41] 0.899 | [42] 0.97 | [43] 0.964 | [44] 0.957 | [45] 0.872 | [46] 0.963 | [47] 0.843 | [48] 0.937 | [49] 0.836 | [50] 0.898 | [51] 0.858 | [52] 0.788 | [53] 0.964 | [54] 0.803 | [55] 0.966 | [56] 0.895 | [57] 0.97 | [58] 0.915 | [59] 0.835 | [60] 0.874 | [61] 0.892 | [62] 0.891 | [63] 0.963 | [64] 0.891 | [66] 0.857 | [67] 0.863 | [68] 0.869 | [69] 0.967 | [70] 0.863 | [71] 0.962 | [72] 0.975 | [73] 0.861 | [74] 0.975 | [75] 0.827 | [76] 0.965 | [77] 0.964 | [78] 0.771 | [79] 0.964 | [80] 0.86 | [81] 0.895 | [82] 0.935 | [83] 0.883 | [84] 0.966 | [85] 0.853 | [86] 0.867 | [87] 0.839 | [88] 0.973 | [90] 0.961 | [91] 0.964 | [92] 0.951 | [93] 0.942 | [94] 0.963
